Values joined by “and” are separate entries in the source; they are usually repeats but may differ in a detail not shown here. Identical values can stand only once. Screen size: about 300,000 compounds; about 310 (0.1%) were called active. Cut-off read from the data, not from the text of the source: active = fluorescence inhibition mostly above about 23% (no sharp cut-off); inactive = mostly below about 17%. Only a selection was taken, and actives are over-represented in it overall.

This test is described as follows: hypoxia reporter signal reduction in M. tuberculosis – fluorescence, absorbance growth readout, primary screen (AID 1159583). Particulars: M. tuberculosis hypoxia-regulated fluorescent reporter, stronger effect = higher value, concentration not given here; growth inhibition: measured here: M. tuberculosis growth (absorbance).
Regarding `Cc1ccccc1CN1C(Cc2ccccc2)COCCS1(=O)=O` (configuration not stated), the fluorescence inhibition is 6.62% (inactive) and the growth inhibition worked out at 4.01%.

As to `O=C(C1=CC(c2csc3ccccc23)CC(OCc2ccc(CO)cc2)O1)N1CCCCCCC1` (configuration not stated), the fluorescence inhibition was 5.62% (inactive) and the growth inhibition worked out at 15.1%.

In the case of `N#Cc1ccc(OCC(=O)NN=CC2CC=CCC2)cc1` (configuration not stated), the fluorescence inhibition was 15.6% (inactive) and the growth inhibition was 1.47%.

Take `CCOC(=O)C1=C(N)n2c(sc(=Cc3ccco3)c2=O)=C(C(=O)OC)C1c1ccco1` (configuration not stated): the fluorescence inhibition was -1.95% (inactive) and the growth inhibition turned out to be -7.35%.

As for `COC(=O)c1ccc2[nH]c(C(C)O)c(C(C)O)c2c1` (configuration not stated), the fluorescence inhibition was -12.5% (inactive) and the growth inhibition was 0.422%.

Turning to `Cc1ccc(C=NN(C)S(=O)(=O)c2ccc(C)cc2)cc1`, the fluorescence inhibition is -1.94% (inactive) and the growth inhibition is -2.51%.

On to `CCN(CC)S(=O)(=O)c1ccc(NN=Cc2ccc(OC)c(OC)c2OC)nc1`, for which the fluorescence inhibition is 6.7% (inactive) and the growth inhibition worked out at 6.24%.

Take `[O-]C1=N[N+](=Cc2ccc(Cl)cc2)CC1`: the fluorescence inhibition is 9.03% (inactive) and the growth inhibition is 2.77%.

Regarding `Cc1ccsc1/C=C1\SC(N2CCOCC2)=NC1=O`, the fluorescence inhibition was 59.8% (active) and the growth inhibition came to 35.7%.

On to `C#CCOCCOCCOCCNc1nc(N2CCN(C(=O)C(CCC(=O)O)n3cc(C(N)Cc4ccc(O)cc4)nn3)CC2)nc(N2CCN(C(=O)C(C(C)CC)n3cc(C(N)CO)nn3)CC2)n1` (configuration not stated), for which the fluorescence inhibition was 8.78% (inactive) and the growth inhibition stood at 6.78%.

For `Cc1ccc(NCC(=O)NN=Cc2ccc([N+](=O)[O-])o2)cc1`, the fluorescence inhibition was -3.3% (inactive) and the growth inhibition is 3.65%.

Turning to `COc1ccc(OC)c(C=NNC(=O)c2[nH]ncc2Br)c1`, the fluorescence inhibition was 17.8% (inactive) and the growth inhibition was determined as 3.99%.

In the case of `O=C(NN=Cc1ccncc1)c1cc2c(ccc3ccccc32)o1`, the fluorescence inhibition was -1.63% (inactive) and the growth inhibition is 10.4%.

In the case of `Cc1c(C=NNC(=O)c2ccc(F)cc2)cnn1C`, the fluorescence inhibition was 2.95% (inactive) and the growth inhibition worked out at 1.5%.

Take `O=C(NN=Cc1ccccc1)C(O)c1ccccc1` (configuration not stated): the fluorescence inhibition is -2.65% (inactive) and the growth inhibition amounted to -6.95%.

`CC(C)CCn1c(=O)c(C(=O)NN=Cc2cccc(F)c2)c(O)c2ccccc21`: the fluorescence inhibition is 5.09% (inactive) and the growth inhibition is 2.73%.

Take `CCN(CC)c1ccc(C=NNS(=O)(=O)c2cccc([N+](=O)[O-])c2)cc1`: the fluorescence inhibition was -5.38% (inactive) and the growth inhibition was determined as 0.14%.

Regarding `Cc1cc(C)nc(N=C(N)C2=C(O)CC(C)(C)CC2=O)n1`, the fluorescence inhibition is 8.68% (inactive) and the growth inhibition turned out to be 10.4%.

For the compound `Cc1ccc(C(=O)ON=Cc2ccc3c(c2)OCO3)cc1`, the fluorescence inhibition is 2.14% (inactive) and the growth inhibition was 12.4%.

Regarding `CC(=NNC(=O)c1csc(C)c1C)c1ccco1`, the fluorescence inhibition was 12.3% (inactive) and the growth inhibition is 18.1%.

Regarding `COc1cccc(C2Oc3ccc(Br)cc3C(=O)C2OC(=O)NC2CCCC2)c1` (configuration not stated), the fluorescence inhibition is 2.63% (inactive) and the growth inhibition was 0.422%.

As to `CCOC(=O)C1C2COc3cc(OC)ccc3C2N2C(=O)N(c3ccc(Cl)cc3)C(=O)[C@]12C` (some centres not stated), the fluorescence inhibition is -4.96% (inactive) and 1.79% (inactive); the growth inhibition was 2.67% and 0.308%.

As for `COc1ccc(-c2nn(-c3ccccc3)cc2C=NNC(=O)c2cccc(S(=O)(=O)Nc3ccccc3OC)c2)cc1`, the fluorescence inhibition was 12.6% (inactive) and the growth inhibition was found to be 0.139%.

Take `CCC(=NNC(C)=O)c1ccc(OC(F)F)cc1`: the fluorescence inhibition was 18.5% (inactive) and the growth inhibition was determined as -1.52%.

On to `Cc1nn(-c2ccccc2)c(Cl)c1C=NNC(=O)c1cccc(S(=O)(=O)N2CCCC2)c1`, for which the fluorescence inhibition was 10.2% (inactive) and the growth inhibition turned out to be 5.33%.

In the case of `CC#CCN1c2ccccc2[C@]23CC(C(=O)OC)N(C(C)=O)C2=NC(C(=O)OC)=C(C(=O)OC)C13` (some centres not stated), the fluorescence inhibition is 21.5% (inactive) and the growth inhibition turned out to be 5.39%.

Consider `CCOC(=O)C(=Cc1ccc(C)cc1)NC(=O)c1ccccc1`, for which the fluorescence inhibition was 1.97% (inactive) and the growth inhibition amounted to 2.94%.

Regarding `COC(=O)c1ccc(C=NNC(=O)c2ccc3nc[nH]c3c2)cc1`, the fluorescence inhibition was 3.23% (inactive) and the growth inhibition worked out at -1.77%.

Turning to `CC(=NNC(=O)c1ccn(C)n1)c1cccc(NC(=O)c2ccncc2)c1`, the fluorescence inhibition is -2.04% (inactive) and the growth inhibition stood at 6.06%.

For `COc1cccc(CNC(=O)COC(=O)CN2C(=O)NC3(CCCCC3C)C2=O)c1` (configuration not stated), the fluorescence inhibition is -6.03% (inactive) and the growth inhibition is 2.37%.

In the case of `CCCCN1C(N)=NCC1CCCCN` (configuration not stated), the fluorescence inhibition was 3.89% (inactive) and the growth inhibition was 4.01%.

Consider `COc1ccc(CNC(=O)C2CC=CC3CCN(C4CC4)C(=O)C32)cc1` (configuration not stated), for which the fluorescence inhibition is 19.3% (inactive) and the growth inhibition came to 20.6%.

As for `O=C(O)CC1c2cc(C(F)(F)F)ccc2S(=O)(=O)N1C1CCCCC1` (configuration not stated), the fluorescence inhibition is 13.2% (inactive) and the growth inhibition came to 14.6%.

On to `COc1ccc2c(c1)C1C(CO2)C(c2ccccc2)[C@]2(C)C(=O)Nc3cc(F)c(F)cc3C(=O)N12` (some centres not stated), for which the fluorescence inhibition was 12.4% (inactive) and the growth inhibition came out at 11.9%.

Regarding `O=C(NN=Cc1cccc([N+](=O)[O-])c1)c1ccc(CN2CCOCC2)cc1`, the fluorescence inhibition was 4.86% (inactive) and the growth inhibition is 16.6%.

Consider `CCOc1ccc(-c2cc(C)[n+](CCN(CC)CC)c(-c3ccc(OCC)cc3)c2)cc1`, for which the fluorescence inhibition is 53.9% (active) and the growth inhibition came to 33.9%.

As to `CC(=O)OCC1OC(CC=NOCC(O)C2OC3OC(C)(C)OC3C2O)C=CC1OC(C)=O` (configuration not stated), the fluorescence inhibition was 9.33% (inactive) and the growth inhibition came out at 7.61%.

For the compound `CSc1nsc(NN=Cc2ccccc2)c1C#N`, the fluorescence inhibition is 1.35% (inactive) and the growth inhibition turned out to be 9.85%.

On to `Cc1sc2nc(C)n(N=Cc3ccc(O)cc3)c(=O)c2c1C`, for which the fluorescence inhibition was 8.51% (inactive) and the growth inhibition was found to be 1.4%.

On to `CC(C)c1ccc(C=NNC(=O)c2cc(-c3cccc([N+](=O)[O-])c3)n[nH]2)cc1`, for which the fluorescence inhibition was 16.3% (inactive) and the growth inhibition was found to be 1.5%.

As for `O=C(CNC(=O)c1ccc2c(c1)OCCO2)NN=Cc1ccc(Cl)cc1`, the fluorescence inhibition was -0.656% (inactive) and the growth inhibition is 8.25%.

The values are drawn from PubChem BioAssay AID1159583 (ICCB-Longwood Screening Facility, Harvard Medical School, 2016).
